Screening results as filed in PubChem.
D3 antag: antagonists of human D3 dopamine receptor; P35462; actives 2.5% (n = 360,000); D3R cells, DiscoveRx beta-arrestin luminescence, antagonist mode; active compounds read low; max response, negative = inhibition, %; in the data active = max response below about -50%; inconclusive = no clear call, values can overlap the other calls; note: % is set by controls: 0 for no effect and ±100 for the full control effect
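Cells plated overnight at 1500 cells/well, then exposed to library compounds with dopamine controls for 90 minutes at 37 degrees C. DiscoveRx reagent added for 30–60 minutes at room temperature; luminescence read, quantitative HTS format.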
DRD3 agonist: activates the human D3 dopamine receptor. P35462. D3R DiscoveRx beta-arrestin cells, luminescence, 90 min. max activation, %. actives 0.58% (n = 410,000). AID 652048; in the data active = max activation above about 30%; note: 0% is about no effect
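Agonist-mode cell screen: cells plated at 1500/well and incubated overnight at 37 °C, then exposed to library compounds for 90 min at 37 °C. Detection reagent was added for 30–60 min at room temperature, and luminescence was read.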
CBFb-RUNX1 inh: inhibitors of human CBF-beta and RUNX1 interaction; Q01196+Q13951; AlphaScreen CBFb-His/RUNX1-biotin binding, biochemical; Potency, µM (doses to about 59.8 µM), without a hit: at the highest dose activity, negative = inhibition, hits mostly inhibitors; 230,000 tested, under 10 active; AID 1477; note: % of control where 0% means no effect
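AlphaScreen binding: CBFb-His and RUNX1-biotin (30 nM each) preincubated 20 min, compound added for 15 min, then nickel and streptavidin beads for 90 min, all at room temperature. Disruption of the interaction by any mechanism counts as activity.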
MBNL1-CUG inh: blocks human MBNL1 binding to CUG repeat RNA. Q9NR56. TR-FRET MBNL1-His/biotin-(CUG)12 binding, 665/545 ratio. Potency, µM (titrated, usually from 57.5 µM), for the others: top-dose activity change, negative = inhibition, most hits filed as inhibitors. actives 0.036% (n = 280,000). AID 2675; active = well fitted inhibition curve with a large enough effect in the signal ratio, with a control signal flat, not every such curve was filed as active; inconclusive = small, poorly fitted or top-dose-only effect, or effect the other way, or a change in a side signal; inactive = no such curve, though single readings can be large or run the other way; the % refers to the signal ratio; note: potency is the fitted concentration of half-maximal effect; % is set by controls: 0 for no effect and ±100 for the full control effect
Target sequence (Q9NR56 whole entry, looked up): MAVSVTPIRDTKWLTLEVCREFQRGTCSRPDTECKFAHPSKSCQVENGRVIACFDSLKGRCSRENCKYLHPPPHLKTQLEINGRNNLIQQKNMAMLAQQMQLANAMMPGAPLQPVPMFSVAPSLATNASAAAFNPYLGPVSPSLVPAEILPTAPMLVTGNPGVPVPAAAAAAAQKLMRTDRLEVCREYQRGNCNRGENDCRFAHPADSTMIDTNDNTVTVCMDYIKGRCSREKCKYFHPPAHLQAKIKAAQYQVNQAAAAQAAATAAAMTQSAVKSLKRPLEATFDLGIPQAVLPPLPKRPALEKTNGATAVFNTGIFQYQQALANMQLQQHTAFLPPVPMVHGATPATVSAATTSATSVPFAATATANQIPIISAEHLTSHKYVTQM
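TR-FRET between His-tagged MBNL1 and biotin-(CUG)12 RNA, detected with Tb anti-His antibody (0.055 ng/ul) and streptavidin-XL665 (5 nM), 60 min at room temperature. Compounds titrated 92 nM to 58 uM; 665/545 nm ratio normalized to buffer and complex controls.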
Integrin act MD: activates integrin-mediated alleviation for muscular dystrophy; alpha7betagal myoblasts, beta-gal FDG fluorescence, 48 h; actives 0.064% (n = 350,000); Potency, µM (top dose mostly 38.3 µM), for inactives: at the highest dose activation, usual class: activators;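 note: potency is the fitted concentration of half-maximal effect; 100% = response of the positive control SU9516; nearly all actives have a fitted effect of over 60% in size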
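Alpha7betagal+/- myoblasts (passage 13) were plated 16-24 hr, then exposed to compounds (1:260 dilution of DMSO stock) for 48 hours at 37C. After MPER lysis, β-galactosidase reporter activity was read as FDG fluorescence (ex 480/em 540) after 30 minutes.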
PTHR1 ag: agonists of human PTHR1 parathyroid hormone receptor; Potency, µM (top dose mostly 115 µM), without a hit: top-dose activation, most hits filed as activators; Q03431; AID 743266; HEK293 GP2 PTHR1 cells, GloSensor cAMP luminescence, 1 h; actives 0.075% (n = 410,000); note: potency is the fitted concentration of half-maximal effect; nearly all actives have a fitted effect of over 55% in size
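HEK-293-derived GP2 cells expressing PTHR1 and a GloSensor cAMP reporter, 3,000/well, plated overnight, given luciferin plus IBMX (each 0.5 mM as added) for 1 h at 37 °C, then compound for 1 h at 37 °C. Luminescence was read after 15 min at room temperature.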
An asterisk follows results filed as active; i = inactive; u = inconclusive; x = not tested or not shown; [ ] = another dose, or the depositor's remark. A selection: hits, their analogues and other compounds. The true share with any hit is near 2.8%. Unless noted, calls come from the whole dose curve; as a rule, active = well fitted curve in the direction sought with a large enough effect; inconclusive = small, poorly fitted or top-dose-only effect, or another doubt; inactive = no such curve, though single readings can be large; an effect the other way counts as inactive or inconclusive.

SMILES | D3 antag | DRD3 agonist | CBFb-RUNX1 inh | MBNL1-CUG inh | Integrin act MD | PTHR1 ag
Cc1ccc(S(=O)(=O)Nc2ccc3c(c2)nc(CCN2CCCCC2)n3C)cc1 | -79* | -37 | -1% | -9% | -34% | i
O=C(NCCN1CCN(c2ccccc2F)CC1)c1ccc2nc3ccccc3c(=O)n2c1 | -58* | 3 | x | u | -23% | i
CCCn1c(N2CCN(C(=O)Nc3ccccc3)CC2)nc2ccccc21 | 4 | -2 | 5% | -4% | 22% | -21%
CCC(C)(C)C1CCc2[nH]nc(C(=O)NCc3ccc(Cl)cc3)c2C1 (stereo not drawn) | -75* | 0 | x | x | -36% | -14%
CCCC[C@@H](CNC)NC[C@H](Cc1ccc(O)cc1)NCCc1ccc(OCC)cc1 | -21 | -26 | x | -8% | -42% | -14%
COc1ccc(-n2cc(C(=O)N(C)c3cc(C)ccc3OC)c3ccccc3c2=O)cc1 | x | -25 | x | x | x | i
CCOC(=O)C1CCN(C/C=C/c2ccccc2OC)CC1 | -68* | -57 | 2% | -2% | -20% | i
CCOC(=O)c1cnc2ccc(OCC)cc2c1N(C)Cc1ccccc1 | 8 | 68* | 11% | x | -22% | -11%
Cc1ccc(N/N=C(\Cc2nc3ccccc3[nH]2)c2ccccc2)cc1 | -60* | -23 | -17% | -2% | -17% | i
O=C(c1cc(-c2ccc(Br)cc2)n[nH]1)N1CCN(S(=O)(=O)c2ccc(Br)s2)CC1 | x | 34* | x | x | x | i
C1CCN(CCCNC2C3CC4CC(C3)CC2C4)C1 (stereo not drawn) | -53* | -6 | -1% | -1% | -47% | i
CC1CN(CCCOc2ccccc2[N+](=O)[O-])CC(C)O1 (stereo not drawn) | -59* | -50 | -5% | 22% | -16% | i
Cc1cccc(NC(=O)Nc2ccc(Oc3c(F)c(F)c(F)c(F)c3F)cc2)c1 | -117* | -3 | -5% | -1% | 9% | -1%[57.5 µM]
CN(c1ccc(C(=O)N2CCOCC2)cc1[N+](=O)[O-])C1CCCCC1 | -60* | 1 | -6% | u | -9% | -25%
CCCCn1c(SCC(=O)N2CCC(C)CC2)nc2ccsc2c1=O | 11 | 30* | 5% | -5% | -32% | 12%[57.5 µM]
O=C(c1ccccc1)N1CCN(c2ncnc3c2cnn3-c2ccccc2)CC1 | 50 | -6 | 4% | -4% | -15% | -36%
COc1ccccc1N1CCN(CC(O)c2ccccc2)CC1 (stereo not drawn) | -55* | -21 | x | -10% | -10% | -11%
Cc1cn([C@H]2C[C@H](O)[C@@H](/C=C/C(=O)NCc3ccccc3)O2)c(=O)[nH]c1=O | -6 | -1 | x | x | x | -20%
COc1cccc(-n2sc3c(c2=S)-c2cc(OC)ccc2NC3(C)C)c1 | -69* | -6 | x | 3% | 0% | -6%[57.5 µM]
COc1ccccc1Cc1c(C2CCCCC2)nc2cc(C)c(Br)c(C)n12 | -8 | 0 | x | x | x | -22%
COc1ccc2c(=O)cc(CO)oc2c1 | 0 | 38* | x | x | 39% | 26%
O=[N+]([O-])c1cc2oc3c(c2c(C=NCc2ccccc2)c1O)CCCC3 | -85* | 13 | -10% | 5% | 21% | i
CCOC(=O)C1CCCN(CCC(=O)Nc2ccc(C)c(C)c2)C1 (stereo not drawn) | u | -10 | 6% | 3% | -14% | i
CC1CN(C(=O)C2CC2)C(C)CN1C(=O)C1CC1 (stereo not drawn) | -4 | 1 | 2% | 3% | 10% | i
N[C@@H](C(=O)N[C@@H]1C(=O)N2C(C(=O)O)=C(Cl)CC[C@H]12)c1ccccc1 | x | 2 | x | x | x | x
SMILES | D3 antag | DRD3 agonist | CBFb-RUNX1 inh | MBNL1-CUG inh | Integrin act MD | PTHR1 ag
COc1ccc(CN(C)C(c2ccccc2)c2nnnn2-c2ccccc2C)c(OC)c1C (stereo not drawn) | 0 | -12 | 0% | 6% | -35% | -1%
CC(=O)Nc1ccc(NC(=O)c2cc(=O)c3cc(C)cc(C)c3o2)cc1 | 1 | 2 | x | -3% | 11µM* | i
COc1cc(/C=C(\C#N)C(=O)c2ccc(O)c(O)c2)cc(I)c1O | 0 | 40* | x | u | x | i
Clc1cccc2c1Sc1ccccc1CC2N1CCNCC1 (stereo not drawn) | -55* | -36 | -2% | x | -43% | i
CCCCC1CN2C(CCC(C)C2c2ccc(Br)cc2)C(=O)O1 (stereo not drawn) | x | x | 9%[13.1 µM] | x | x | x
O=C(Cc1csc(-c2ccccc2)n1)Nc1ccc(C(F)(F)F)cc1 | -56* | -1 | 24% | x | 13% | -80%
COc1ccc(N2C(=O)C3ON(C4SC(=S)N(C)C4(C)C)C(c4ccc([N+](=O)[O-])cc4)C3C2=O)cc1 (stereo not drawn) | -65* | -8 | 10% | 0% | 14% | i
COC(=O)N[C@@H](c1ccc(Br)cc1)C(C(=O)OC)C(=O)OC | x | x | -7% | x | x | x
CCCCC1=NN2C(=N)CC(=O)N=C2S1 | -27 | 6 | -1% | -8% | 0% | -11%
O=C(CCN1CCOCC1)c1ccc(N2CCCCC2)cc1 | -76* | -50 | x | x | -12% | -2%
CCOc1ccc2oc(=O)cc(CN3CCN(Cc4ccccc4)CC3)c2c1 | 1 | -20 | x | 6% | 6% | i
Cc1cccc(C(=O)O/N=C(\N)c2cccc([N+](=O)[O-])c2)c1 | -29 | -15 | -3% | u | 2%[7.66 µM] | -7%[57.5 µM]
O=C(NCCc1cccc(F)c1)/C(=C/c1cccnc1)NC(=O)c1ccccc1 | 10 | -2 | -1% | 4% | u | i
N#Cc1c2ccc(OCC(=O)NCc3ccco3)cc2n2ccccc12 | 12 | 12 | x | -4% | -3% | -7%
CCOC(=O)C1CCCN(C(=O)C2(c3ccc(Cl)cc3)CCCC2)CC1 (stereo not drawn) | -13 | -6 | x | x | x | i
CCNC(=O)C1(C)CCCN1C(=O)c1cnc2ccccc2n1 (stereo not drawn) | -58* | -3 | x | x | x | -3%
C=CCC(CC=C)(CNC(=O)C(=O)Nc1ccc(C)cc1)c1ccccc1 | x | 0 | x | x | x | 1%
COC(=O)[C@@]12C[C@@H](CC(=O)N3CCN(C(=O)c4ccco4)CC3)C(=O)N(Cc3cccc4ccccc34)C1=CCC(C)(C)C2 | u | -15 | x | x | x | -20%
